We go through one sequence from patent publication US20140271602, “NUCLEOTIDE-SPECIFIC RECOGNITION SEQUENCES FOR DESIGNER TAL EFFECTORS” (THE BROAD INSTITUTE INC., published 2014).

For this test, the target named is T1, TALE1-HN (CACNA1C site 1 activator) (Xanthomonas (engineered), UniProt P14727 SEQ:1-983).
T1 chain: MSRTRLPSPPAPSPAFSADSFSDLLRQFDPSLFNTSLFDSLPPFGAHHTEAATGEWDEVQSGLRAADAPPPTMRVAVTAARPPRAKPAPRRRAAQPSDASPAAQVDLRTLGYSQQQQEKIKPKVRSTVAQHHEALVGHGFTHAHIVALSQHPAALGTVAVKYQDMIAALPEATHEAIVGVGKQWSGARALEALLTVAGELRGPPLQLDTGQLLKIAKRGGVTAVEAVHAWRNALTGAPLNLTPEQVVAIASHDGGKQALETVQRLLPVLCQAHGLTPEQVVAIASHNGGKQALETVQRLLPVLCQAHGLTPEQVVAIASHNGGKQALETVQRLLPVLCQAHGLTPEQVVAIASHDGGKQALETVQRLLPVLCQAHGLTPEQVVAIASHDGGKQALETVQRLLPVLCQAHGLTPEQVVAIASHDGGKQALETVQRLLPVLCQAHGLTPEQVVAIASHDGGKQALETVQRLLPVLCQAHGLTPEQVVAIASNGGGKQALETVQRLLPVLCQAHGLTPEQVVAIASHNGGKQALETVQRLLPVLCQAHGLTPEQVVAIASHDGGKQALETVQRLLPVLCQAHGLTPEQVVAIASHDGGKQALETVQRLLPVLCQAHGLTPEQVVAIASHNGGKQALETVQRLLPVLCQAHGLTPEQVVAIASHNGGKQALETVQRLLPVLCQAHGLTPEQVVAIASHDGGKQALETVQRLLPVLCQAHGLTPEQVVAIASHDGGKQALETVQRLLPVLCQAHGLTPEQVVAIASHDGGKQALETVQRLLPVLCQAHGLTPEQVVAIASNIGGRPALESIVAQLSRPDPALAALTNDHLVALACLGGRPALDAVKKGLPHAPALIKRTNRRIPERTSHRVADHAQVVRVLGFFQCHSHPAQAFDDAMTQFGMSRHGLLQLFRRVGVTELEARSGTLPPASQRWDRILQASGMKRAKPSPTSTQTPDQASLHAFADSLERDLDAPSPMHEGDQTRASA
Briefly: cell_activity; luciferase reporter. The following applies: tags: VP64, 2A-GFP; dsDNA, one strand shown. How it is done:
TALEs using NN, NK, NH, and HN as the G-targeting RVD were synthesized to target two distinct 18 bp target sites in the human CACNA1C locus. Changes in mRNA are measured using qRT-PCR as described previously. VP64, VP64 transcription activation domain. All results are collected from three independent experiments in HEK 293FT cells. Error bars indicate s.e.m.; n=3. FIG. 19(b) discloses SEQ ID NOS 63 and 62, respectively, in order of appearance.
To determine whether NH and HN are suitable replacements for NN as the G-specific RVD, specificity and activity strength of NN, NK, NH, and HN were directly compared. Two 18 bp targets within the CACNA1C locus in the human genome were chosen and four TALEs for each target were constructed, using NN, NK, NH, or HN as the G-targeting RVD (FIG. 19a). […] For each CACNA1C target site, four luciferase reporters were constructed: wild type genomic target, and wild type target with 2, 4, or all guanines mutated into adenines (FIG. 19a, G-to-A reporters), and compared the activity of each TALE using these reporters (FIG. 19a). […] Thus, focus was placed on the RVDs NN, NK, and NH in subsequent experiments to assess their usefulness in modulating transcription at endogenous human genome targets.
(In general: Reporter assays use an easily measured gene product as a stand-in for the process of interest.)
Turning to TCAACCCCTGCCGGCCCA, the binding signal was 30.8 % reduction vs wild-type site.
